Results published in PubChem BioAssay AID624330 (Southern Research Specialized Biocontainment Screening …, 2012).
Out of some 340,000 compounds screened, about 2,100 (0.62%) were called active.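 Rule for the calls: active = first-screen hits whose inhibition reached a set limit at any dose in the follow-up dose series; inconclusive = inhibition above the set first-screen limit but never retested; inactive = the rest.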 The list is a sample of the results. Measured potencies and affinities stand elsewhere.

Each molecule was assayed against Rac GTPase-activating protein 1 (Homo sapiens) (UniProt Q9H0H5) (assay: MgcRacGAP GTPase-activating activity inhibitors, confirmation, biochemical, ADP Hunter fluorescence, primary and confirmatory (AID 624330;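 note: fluorescence reports GDP produced by GAP-driven GTP hydrolysis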)). Conditions: MgcRacGAP-stimulated Rac1 GTP hydrolysis, at 30 µM, hits give high values, GST-tagged Rac1 F28L mutant substrate.
Rac GTPase-activating protein 1 (Homo sapiens), sequence (Q9H0H5 whole entry, looked up): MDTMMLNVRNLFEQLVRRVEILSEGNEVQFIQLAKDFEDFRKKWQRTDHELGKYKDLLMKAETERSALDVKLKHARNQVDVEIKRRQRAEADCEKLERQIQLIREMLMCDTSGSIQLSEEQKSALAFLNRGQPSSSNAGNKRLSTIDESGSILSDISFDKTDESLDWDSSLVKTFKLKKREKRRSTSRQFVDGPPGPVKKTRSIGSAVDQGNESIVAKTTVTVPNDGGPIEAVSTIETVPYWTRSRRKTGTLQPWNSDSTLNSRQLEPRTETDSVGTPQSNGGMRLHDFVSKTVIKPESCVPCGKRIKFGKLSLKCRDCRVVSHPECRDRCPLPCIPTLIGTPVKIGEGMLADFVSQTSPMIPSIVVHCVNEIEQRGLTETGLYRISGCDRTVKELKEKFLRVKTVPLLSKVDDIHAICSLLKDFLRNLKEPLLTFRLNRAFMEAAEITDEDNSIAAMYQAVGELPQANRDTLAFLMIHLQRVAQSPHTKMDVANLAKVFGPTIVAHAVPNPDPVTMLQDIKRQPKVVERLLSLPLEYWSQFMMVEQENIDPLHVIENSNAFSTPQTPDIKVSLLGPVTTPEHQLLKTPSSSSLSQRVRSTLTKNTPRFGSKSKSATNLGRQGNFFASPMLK

inhibition, inactive:
COc1cccc(NC(=O)COc2ccc(C(=S)N3CCN(C)CC3)cc2OC)c1 7.49%, Cc1ccc(NC(=O)CSc2nn(-c3ccccc3)c(=S)s2)cc1S(=O)(=O)N(C)C 2.35%, O=C(c1ccccc1F)N1CCN(C(=O)C2CC2)CC1 3.19%, CC1(C)O[C@@H]2[C@H](O1)[C@@H](COS(=O)(=O)O)O[C@H]2n1ccc(=O)[nH]c1=O 2.43%, CC1(C)O[C@@H]2[C@H](O1)[C@@H](COS(=O)(=O)O)O[C@H]2n1cnc2c(=O)[nH]cnc21 7.41%, CC1CN(S(=O)(=O)N(C)C)CCN1S(=O)(=O)N(C)C (stereo not given) 5.65%, COC(=O)c1c(N)sc(Cc2ccccc2)c1C 7.62%, CCOC(=O)c1c(N)sc(-c2ccccc2)c1C 27.2%, CC(C)c1ccc(N2C(=O)CC(Sc3ncccn3)C2=O)cc1 (stereo not given) 1.68%, O=S(=O)(c1ccccc1)N1CCN(S(=O)(=O)c2ccccc2)C1 3.12%, CC1=C(C)CS(=O)N(S(=O)(=O)c2ccccc2)C1 (stereo not given) 30.6%, Cc1cccc(C(=O)NCC(c2ccc(F)cc2)N2CCOCC2)c1 (stereo not given) 3.85%, Cc1ccc(C)c(CSc2ncccc2C(=O)O)c1 9.95%, NC(=O)c1ccc2c(c1)OCCO2 -2.13%, O=C(c1ccccc1)c1ccc2c(c1)OCCOCCOCCOCCO2 -8.09%, O=C(Nc1cccnc1)c1cccc(NC(=O)c2ccco2)c1 11.1%, O=C(Nc1cccc(S(=O)(=O)Nc2ccccc2F)c1)c1ccco1 0.67%, N#Cc1cc([N+](=O)[O-])ccc1NCCCn1ccnc1 -2.38%, Cc1nnc2n(-c3ccccc3)c(=O)c3ccccc3n12 9.66%, Cc1ccccc1-n1c(=O)c2ccccc2n2c(=O)[nH]nc12 3.11%, CCCCCn1c(=O)c2ccccc2n2c(CCl)nnc12 1.94%, Cc1ccccc1-n1c(=O)c2ccccc2n2cnnc12 2.97%, CCOCCCNC(=O)CCc1nnc2n(CCC(C)C)c(=O)c3ccccc3n12 7.91%, Cn1c(=O)c2ccccc2n2c(CCl)nnc12 -0.09%, CN1CCN(C(=O)/C(=C/c2ccco2)NC(=O)c2ccccc2)CC1 3.42%, CC1CCCCN1C(=O)NC1CC(=O)N(c2ccc3c(c2)OCCO3)C1 (stereo not given) 4.77%, CCCOc1ccc(C(=O)ON=C2CCN(C)CC2)cc1 5.39%, Cc1ccc(-c2csc3ncnc(N4CCN(Cc5ccccc5)CC4)c23)cc1 4.03%, O=C(CN1C(=O)NC2(CCOc3ccccc32)C1=O)c1ccc[nH]1 (stereo not given) -0.33%, COc1ccccc1CNc1nc2nc(C)c(Cl)c(=O)n2[nH]1 3.76%, Cc1nc2sc(C(c3cccs3)N3CCN(C(=O)c4ccco4)CC3)c(O)n2n1 (stereo not given) 1.66%, Cc1cc(O)cc(O)c1C(=O)Cc1cscn1 7.26%, CCc1cc(/C(Cc2ccc3ccccc3n2)=N\O)c(O)cc1O 22.8%, CCc1cc2c(=O)c(-c3cscn3)coc2cc1O -2.61%, CCc1cc(/C(Cc2ccccn2)=N\Nc2ccccc2)c(O)cc1O 5.83%, CCc1cc(C(=O)Cc2ccccn2)c(O)cc1O -7.09%, Cc1cc(O)c(C(=O)Cc2csc(C)n2)c(O)c1 1.16%, CCOC(=O)N1CCC(=NNC(=O)NC2CCCCC2)CC1 -0.13%, Cn1c(=O)n(C)c2cc(/C=N/N=C3/NC(=O)C(CC(=O)O)S3)ccc21 (stereo not given) 11.1%, Nn1c(SCC(=O)NCC2CCCO2)nnc1-c1cc(Cl)ccc1Cl (stereo not given) 5.2%, COc1ccccc1OCC(=O)NNC(=O)CSC(=S)N1CCCC1 8.8%, CC(C)C(NC(=O)CNC(=O)OC(C)(C)C)C(=O)NCc1ccc(Cl)cc1 (stereo not given) 4.12%, c1ccc(OCCCCN2CCCCC2)cc1 12.9%, CN1CCN(CCOc2ccc(Cc3ccccc3)cc2)CC1 10.6%, COc1ccc(OCCOCCN2CCc3ccccc3C2)cc1 28.9%, COc1ccc(OCCOCCN2CCOCC2)cc1 12.8%, CCOc1ccc(OCCN2CCCCC2)cc1 19.4%, CCOc1cccc(OCCOCCN2CCCC2)c1 25%, CCN1CCN(CCOCCOc2ccccc2)CC1 28.1%, c1ccc(COc2ccc(OCCCN3CCCC3)cc2)cc1 15.1%, CC(Sc1nnc(-c2ccccc2F)n1C)C(=O)NC1CCCCC1 (stereo not given) 6.18%, CCOC(=O)c1c(C)sc(Sc2ccc(Cl)cc2[N+](=O)[O-])c1OC 4.34%, Cc1ccnc(SC2CC(=O)N(c3ccc(F)cc3)C2=O)n1 (stereo not given) 1.56%, C(=N\N=C\c1ccccn1)/c1ccccn1 3.13%, COc1ccc(CN(C)C(=O)[C@H](Cc2ccccc2)NC(=O)c2ccco2)c(OC)c1 0.3%, COCCCNC(=O)CC1C[C@H](C(=O)N2CCOCC2)[C@@]2(C)c3[nH]c4ccc(OC)cc4c3CCN2C1=O (stereo not given in full) 8.55%, Cc1ccccc1N(CC(=O)N/N=C/c1cc(Br)c(C)o1)S(C)(=O)=O 4.93%, O=S(=O)(NCCN1CCOCC1)c1ccc2c(c1)OCCO2 3.86%, C/C(=N\NC(=O)C1(C)CC1(Br)Br)c1cccc(NC(=O)c2ccc(C)o2)c1 (stereo not given) 5.18%, O=C(C1=NN[C@@H]2C(=O)N(Cc3ccccc3)C(=O)[C@H]12)c1ccc([N+](=O)[O-])cc1 14.7%, COc1ccc(/C=C2\SC(N3CCc4ccccc4C3)=NC2=O)cc1OC 10.4%, O=C(CCC(=O)c1cccs1)NCC(c1ccc(F)cc1)N1CCOCC1 (stereo not given) 4.84%, Cc1cccc(N2CCN(C(=O)c3ccc4c(c3)c(C)c(C)n4C)CC2C)c1 (stereo not given) -37%, Cc1cc(C)n(CC(=O)N2c3ccccc3Sc3ccccc32)n1 4.56%, Cc1nn(CC(O)CN2c3ccccc3Sc3ccccc32)c(C)c1Br (stereo not given) 7.34%, COc1ccccc1NCc1ccc([N+](=O)[O-])s1 15.3%, COc1ccc(NCc2ccc([N+](=O)[O-])s2)cc1 23.5%, Cc1ccc(Sc2ccc(N)cc2C#N)cc1 4.36%, COC(=O)c1ccc(Sc2ccc(C)cc2)c(N)c1 9.92%, Nc1ccc(C(=O)OCCc2ccccc2)cc1 6.65%, NC(=S)c1ccc(OCCCc2ccccc2)cc1 8.89%, CC(=O)NC(Cc1ccc(C(C)C)cc1)C(=O)NC1CCN(c2nc(C)cc(C)n2)CC1 (stereo not given) 7.86%, CC(c1ccc2ccccc2c1)c1ccccc1C(=O)O (stereo not given) 5.25%, N#C/C(=C/c1ccc(N2CCCCCC2)o1)c1ccc(Cl)cc1 38.4%, N#C/C(=C\c1ccc(N2CCOCC2)cc1)c1ccccc1 -4.89%, N#C/C(=C/c1ccc(N2CCOCC2)o1)c1ccc(Cl)cc1 41.4%, N#C/C(=C/c1ccc(N2CCOCC2)o1)c1ccc(Br)cc1 27%, O=C1c2cccc3cccc(c23)C(=O)N1Cc1ccco1 6.44%, CCN(CC)c1ccc(C=C2C(=O)OC3(CCCCC3)OC2=O)cc1 4.11%, CCN(CC)c1ccc(C=C2C(=O)OC3(CCCC3)OC2=O)cc1 14.2%, O=C1c2ccccc2C(=O)N1Cc1ccco1 8.18%, COC(=O)C1=C(C)N(Cc2ccco2)C(=O)/C1=C\c1ccc(N(C)C)cc1 1.57%, CN(C)c1ccc(C=C2SC(=S)N(Cc3ccco3)C2=O)cc1 9.1%, COCCNC(=S)N/N=C/c1c2ccccc2cc2ccccc12 6.58%, COc1ccccc1CC(=O)Nc1ccc2c(C)cc(=O)oc2c1 4.86%, COC(=O)C(CC(C)C)NC(=O)c1cccs1 (stereo not given) 0.95%, COc1ccc(N=C2S/C(=C\c3cccs3)C(=O)N2CC(C)C)cc1 12.5%, CC(C(=O)NCC(=O)Nc1ccc(F)c(F)c1F)N1CCN(Cc2ccc(C#N)cc2)CC1 (stereo not given) -0.12%, O=C(CN1CCCCC1)NCC(=O)Nc1ccc(F)c(F)c1F -2.94%, CC(C(=O)Nc1ccc(F)c(F)c1F)N1CCCCCC1 (stereo not given) 9.76%, O=C(CN1CCN(Cc2cccc(C(F)(F)F)c2)CC1)NCC(=O)Nc1ccc(F)c(F)c1F 3.75%, COc1ccc(N(CC(C)C)S(=O)(=O)c2nnc(NC(=O)CC(C)C)s2)cc1 2.69%, CC(=O)Nc1cc(-c2ccccc2)nn1Cc1ccc(Cl)cc1 -1.04%, [O-]/[N+](=N\Nc1ccc(Cl)cc1)c1ccccc1 9.79%, CC[n+]1cc(C)ccc1/C=C/c1ccc(N(C)C)cc1 7.19%, CN(C)c1ccc(/C=C/c2cc[n+](C)cc2)cc1 22.9%, CN1/C(=C/c2cc[n+](C)c3ccccc23)C=Cc2ccccc21 31.4%, CN(C)c1ccc(C=Cc2ccnc3c(O)cccc23)cc1 8.47%, CN1C=C/C(=C\c2cc[n+](C)c3ccccc23)c2ccccc21 -0.62%, CC[n+]1ccccc1/C=C/c1ccc(N(C)C)cc1 10.2%
